# Assay outcomes: PubChem BioAssay, National Center for Advancing Translational Sciences (NCATS)
# Shown are actives, neighbours in structure and some others; about 3.3% of the full set was active somewhere.
# Tau fluor counter: Counterscreen qHTS for Inhibitors of Tau Fibril Formation, Fluorescence Polarization. Potency, µM (top dose mostly 57.7 µM). tau K18 P301L Alexa594 fluorescence, heparin fibrillization. hit rate 0.93% among 280,000; note: nearly all actives have a fitted effect of over 55% in size
#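 Human K18 P301L tau (15 uM unlabeled plus 0.24 uM Alexa 594-labeled, final) in 100 mM sodium acetate pH 7 was mixed with compound and 20 uM heparin and incubated 6 hr at 37 C.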
# NPSR antagonist: qHTS Assay for Antagonists of the Neuropeptide S Receptor: cAMP Signal Transduction. Potency, µM (series often up to 38.3 µM), hits mostly inhibitors. CHO-NPSR cells, cAMP TR-FRET, antagonist mode. hit rate 1% among 220,000. AID 1461, 2008; note: nearly all actives have a fitted effect of over 50% in size
# Target sequence (Q6W5P4 whole entry, looked up): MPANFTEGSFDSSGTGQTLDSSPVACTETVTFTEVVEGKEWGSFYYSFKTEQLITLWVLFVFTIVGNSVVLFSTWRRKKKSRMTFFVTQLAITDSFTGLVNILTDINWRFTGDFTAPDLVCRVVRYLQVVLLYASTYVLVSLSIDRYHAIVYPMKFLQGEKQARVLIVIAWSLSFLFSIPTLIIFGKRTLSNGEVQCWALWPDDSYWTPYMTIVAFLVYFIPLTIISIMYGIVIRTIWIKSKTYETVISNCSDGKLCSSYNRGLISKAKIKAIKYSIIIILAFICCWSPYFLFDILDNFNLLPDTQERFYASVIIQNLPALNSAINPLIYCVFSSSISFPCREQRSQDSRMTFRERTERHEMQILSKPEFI
# Tau FP inhib: qHTS for Inhibitors of Tau Fibril Formation, Fluorescence Polarization. K18 P301L tau heparin fibrillization, Alexa594 FP, 6 h. Potency, µM (highest dose often 57.7 µM), usual class: inhibitors. hit rate 0.39% among 280,000; note: nearly all actives have a fitted effect of over 55% in size
# Target sequence (P10636 561-689 P618L limits assumed): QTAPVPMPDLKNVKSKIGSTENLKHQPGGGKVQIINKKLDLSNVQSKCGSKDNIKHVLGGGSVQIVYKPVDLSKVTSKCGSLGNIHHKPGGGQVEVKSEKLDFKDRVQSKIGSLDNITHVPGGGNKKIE
#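 FP of Alexa 594-tau after heparin (20 uM) induction. Substrate: human K18 P301L, 15 uM unlabeled, 0.24 uM labeled. Buffer 100 mM sodium acetate pH 7. 6 hr, 37 C.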
# Tau fibril ThT: qHTS for Inhibitors of Tau Fibril Formation, Thioflavin T Binding | Microtubule-associated protein tau (Homo sapiens), P10636 | recombinant tau K18 P301L, heparin-induced fibrillization, ThT fluorescence | Potency, µM (titrated, usually from 57.4 µM), actives largely listed as inhibitors | hit rate 2.1% among 270,000 | AID 1460, 2008; note: nearly all actives have a fitted effect of over 55% in size
#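 Fibril formation assay: tau K18 P301L at 15 uM with trace Alexa 594 label, heparin inducer 20 uM, pH 7 sodium acetate buffer, 37 C for 6 hr; endpoint ThT signal.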
# KinaseGlo FLuc: Counterscreen for Luciferase (Kinase-Glo TM) Inhibition. Potency, µM (doses to about 38.3 µM), actives largely listed as inhibitors. hit rate 0.28% among 200,000. Kinase-Glo luciferase, ATP luminescence, 8 min. AID 1379, 2008; note: nearly all actives have a fitted effect of over 60% in size
#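 Substrate mix (final 50 mM imidazole pH 7.2, 50 mM KCl, 7 mM MgCl2, 10 uM ATP, 0.01% Tween 20, 0.05% BSA) plus pin-tool compound, then Kinase-Glo detection mix; 8 min ambient, luminescence read.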
# Hits are given with their value; . = inactive; ? = inconclusive; / = no result shown; [ ] = remark or other dose. Calls come from the whole dose curve; as a rule, active = well fitted curve in the direction sought with a large enough effect; inconclusive = small, poorly fitted or top-dose-only effect, or another doubt; inactive = no such curve, though single readings can be large; an effect the other way counts as inactive or inconclusive.
SMILES,Tau fluor counter,NPSR antagonist,Tau FP inhib,Tau fibril ThT,KinaseGlo FLuc
Cc1ccc(N2C(=O)c3cccc4c(Oc5ccccc5[N+](=O)[O-])ccc(c34)C2=O)c(C)c1,.,.,.,.,.
CCc1ccc2c(O)c3c(cc2c1C(=O)OC)C(=O)c1c(O)ccc(O)c1C3=O,?,/,?,3.16µM,.
COc1cccc(OCc2cc(/C=N/Nc3ccc(C(=O)O)cc3)ccc2OC)c1,11.2µM[quencher],.,.,?,/
O=C(N/N=C/c1cc(Cl)cc([N+](=O)[O-])c1O)c1ccccc1NS(=O)(=O)c1cccs1,.,.,.,11µM,/
CCOC(=O)N1CCc2c(sc(NCc3ccc(OC)c(Br)c3)c2C(=O)Nc2cc(OC)ccc2OC)C1,?,/,.,14.1µM,/
CCOC(=O)c1[nH]c(C)c(C(=O)OCC)c1C,.,.,.,.,.
Cc1cc2nc(-c3ccc(SCC(=O)Nc4ccc5c(c4)OCCO5)nc3)[nH]c2cc1C,?,.,.,?,11µM
CC(C(=O)NCc1ccccc1)n1ccc2cc(S(=O)(=O)N3CCCC3)ccc21 (stereo unspecified),.,/,.,.,/
CCOc1ccc(CCNc2nc3ccccc3n3cnnc23)cc1OCC,.,.,.,.,/
O=c1c2c([N+](=O)[O-])cc([N+](=O)[O-])cc2sn1-c1ccc(Br)cc1,?,.,22.4µM,14.1µM,.
Cc1ccccc1CCNC(=O)c1ccc2c(c1)nc1n2CCC(C)C1 (stereo unspecified),.,/,?,?,/
C/C(=N\NC(=O)c1cc2ccccc2cc1O)c1cc2ccccc2o1,?,.[7.67 µM],.,3.55µM,/
COc1ccc(NC(=O)Nc2cc(-c3cn4cccnc4n3)ccc2OC)cc1,.,/,.,.,/
COC(=O)N1CC=CC1(C)C(=O)NCC1CC1 (stereo unspecified),.,/,.,.,.
O=C(COCc1cc(-c2ccco2)on1)Nc1ccc(OC(F)(F)F)cc1,.,/,?,.,/
O=C(NNc1c2ccccc2nc2ccccc12)C(O)c1ccccc1 (stereo unspecified),?,10µM,.,14µM,/
NSc1nc(N)c2nc(-c3ccccc3)c(-c3ccccc3)nc2n1,.,.,?,16µM,.
COc1ccc(/C=C2\SC(c3ccc(C)cc3)=NC2=O)cc1OC,?,.,?,11.2µM,.
CCCSc1nnc(NC(=O)Cc2coc3cc(C)ccc23)s1,.,/,.,.,/
Cc1ccc(-c2nn(CC(=O)NC3CCCCC3)c3c2cnc2ccc(F)cc23)cc1C,.,/,.,.,/
Cn1cnnc1SCC(=O)c1cc2ccccc2oc1=O,?,.,?,28µM,.
O=C1CCc2cc(S(=O)(=O)NCc3ccccc3Cl)cc3c2N1CC3,.,/,.,.,/
Cc1ccc([N+](=O)[O-])cc1-c1ccc(/C=C(\C#N)c2[nH]nc(N)c2C#N)o1,?,.,?,8.9µM,.
Cc1ccccc1OCc1nc2ccccc2[nH]1,.,.,.,.,12.6µM
O=C(O)c1cc(-c2cccnc2)nc2ccc(Br)cc12,.,5µM,.,.,.
SMILES,Tau fluor counter,NPSR antagonist,Tau FP inhib,Tau fibril ThT,KinaseGlo FLuc
COc1ccc(N2CC3=C(C2=O)C(c2ccc(Br)cc2)NC(=O)N3C)cc1 (stereo unspecified),.,/,.,.,/
C=Cc1c(C)c2cc3[nH]c(cc4nc(cc5nc(cc1[nH]2)C(C)=C5CCC(=O)O)C(CCC(=O)O)=C4C)c(C)c3C=C,15.8µM[quencher],?,25.1µM,15.8µM,.
CC1C/C(=C/c2ccco2)C(=O)/C(=C/c2ccco2)C1 (stereo unspecified),.,.,?,25µM,.
Cn1c(=O)[nH]c2nnc(-c3ccc(Cl)c(Cl)c3)nc2c1=O,.,.,.,16µM,/
OCc1ccccc1N=c1ssnc1Cl,?,.,?,35µM,.
COc1ccc(Cl)cc1NC(=O)c1c(NCc2ccc(C)o2)sc2c1CCC(C)C2 (stereo unspecified),.,/,.,.,/
NC(=S)n1[nH]c(-c2ccc([N+](=O)[O-])cc2)c(N=Nc2cccc([N+](=O)[O-])c2)c1=O,?,?,.,11µM,.
